PLK1 PBD inh: inhibitors of human PLK1 polo-box domain binding; P53350; Plk1 PBD binding of FITC phosphopeptide, fluorescence polarization; Potency, µM, for the others: max response, negative = inhibition, actives largely listed as inhibitors; 2.8% of 360,000 active; AID 720504; note: series mostly up to about 57 µM; % is set by controls: 0 for no effect and ±100 for the full control effect; nearly all actives have a fitted effect of over 65% in size
HP1b chromo inh: inhibitors of HP1-beta chromodomain binding to methylated histone tails | 0.56% of 390,000 active | AlphaScreen HP1-beta / biotin-H3K9me3 peptide binding | Potency, µM (titrated, usually from 114 µM), for the others: at the top dose activity change, negative = inhibition, usual class: inhibitors | AID 540317 | P83916; note: nearly all actives have a fitted effect of over 70% in size
Target sequence (P83916 whole entry, looked up): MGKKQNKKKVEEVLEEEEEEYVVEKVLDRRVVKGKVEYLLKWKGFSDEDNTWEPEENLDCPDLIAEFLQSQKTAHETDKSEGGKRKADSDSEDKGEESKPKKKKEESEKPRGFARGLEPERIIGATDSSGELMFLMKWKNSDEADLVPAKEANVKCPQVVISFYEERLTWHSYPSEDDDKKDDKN
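AlphaScreen: HP1-beta (50 nM) preformed 30 min with biotin-H3(1-18)K9me3 peptide (50 nM) in PBS pH 7.4, 0.01% Tween-20. Compound added for 30 min at RT, then streptavidin donor/nickel chelate acceptor beads (10 ug/mL) for 30 min.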
ALOX12 inh: ALOX12 (human) lipoxygenase inhibition; P18054; purified 12hLO, xylenol orange hydroperoxide absorbance; Potency, µM (top dose mostly 108 µM), for inactives: at the top dose activity change, negative = inhibition, usual class: inhibitors; 1.1% of 580,000 active; note: % is set by controls: 0 for no effect and ±100 for the full control effect
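Purified human 12hLO at 150 nM in 25 mM Hepes, 0.01% Triton X-100, pH 7.0, preincubated 15 min at room temperature with compound. Reaction started with 40 uM arachidonic acid, 30 min at room temperature. Hydroperoxide measured by Fe-xylenol orange, 573/405 nm absorbance ratio.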
JMJD2A Tudor: blocks the human JMJD2A Tudor domain; O75164; AlphaScreen JMJD2A-Tudor / H3K4me3 peptide binding; Potency, µM (top dose mostly 114 µM), inactives show at the highest dose activity change, negative = inhibition, actives largely listed as inhibitors; 4.4% of 390,000 active; AID 504339; note: % is set by controls: 0 for no effect and ±100 for the full control effect; nearly all actives have a fitted effect of over 50% in size
G9a inh: G9a (human) methyltransferase inhibition. AID 504332. Q96KQ7. 8.8% of 350,000 active. Potency, µM (doses to about 102 µM), inactives show at the top dose activity, negative = inhibition, actives largely listed as inhibitors. G9a H3K9 monomethylation, AlphaScreen, 2 h; note: % is set by controls: 0 for no effect and ±100 for the full control effect; nearly all actives have a fitted effect of over 75% in size
Target sequence (Q96KQ7 913-1193 limits assumed): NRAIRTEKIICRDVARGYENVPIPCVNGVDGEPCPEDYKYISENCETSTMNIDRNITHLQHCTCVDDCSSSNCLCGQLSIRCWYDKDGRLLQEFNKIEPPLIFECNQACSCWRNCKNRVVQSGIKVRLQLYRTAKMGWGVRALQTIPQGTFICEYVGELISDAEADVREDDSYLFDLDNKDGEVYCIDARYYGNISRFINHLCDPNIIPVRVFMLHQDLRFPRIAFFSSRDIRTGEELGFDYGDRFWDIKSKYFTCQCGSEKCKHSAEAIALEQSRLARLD
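AlphaScreen detection with an anti-monomethyl H3K9 antibody quantified product after a 2 h room-temperature reaction containing 500 nM biotinylated H3K9 peptide, 20 µM SAM and 20 nM enzyme, which had been preincubated 15 min with compound.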
BAZ2B block: inhibitors of human BAZ2B bromodomain; AlphaScreen BAZ2B-H3K14Ac peptide displacement; Q9UIF8; AID 504333; 4.4% of 360,000 active; Potency, µM (top dose mostly 114 µM), inactives show at the top dose activity change, negative = inhibition, hits mostly inhibitors; note: % is set by controls: 0 for no effect and ±100 for the full control effect; nearly all actives have a fitted effect of over 60% in size
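Multi-concentration screen (max 110 uM) measuring displacement of acetylated histone H3 peptide from BAZ2B by AlphaScreen, using 50 nM protein, 50 nM peptide and 10 ug/mL streptavidin donor plus Ni-chelate acceptor beads.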
* hit, by the source's call; ? = inconclusive; · = no result given; [ ] = remark or other dose. Most compounds without a hit are left out; they make up all but 9% or so of the library. Calls come from the whole dose curve; as a rule, active = well fitted curve in the direction sought with a large enough effect; inconclusive = small, poorly fitted or top-dose-only effect, or another doubt; inactive = no such curve, though single readings can be large; an effect the other way counts as inactive or inconclusive. Potency is the fitted concentration of half-maximal effect.

SMILES	PLK1 PBD inh	HP1b chromo inh	ALOX12 inh	JMJD2A Tudor	G9a inh	BAZ2B block
COC(=O)C1=NN(C(=O)c2ccccc2)C(O)(c2ccc([N+](=O)[O-])cc2)C1 (stereo not given)	-12.1%	2.6%	15.1%	-28.8%	-49.1%	?
Cc1ccsc1/C=N/N1CCN(Cc2ccccc2)CC1	21.2µM*	?	?	56.2µM*	31.6µM*	?
c1ccc(-c2nc3c(c(NCC4OCCc5ccccc54)n2)CCNCC3)nc1 (stereo not given)	·	·	76.7%	·	·	·
O=S(=O)(Nc1cc(C(F)(F)F)ccc1N1CCOCC1)c1ccccc1	5.1%	55.1%	-8.3%	-1.0%	2.6%	1.4%
O=C(O)c1cc2c(cn1)[nH]c1ccccc12	-2.2%	17.4%	-0.8%	7.08µM*	22.5%	3.98µM*
Cc1cc(C2=NNC(=NC3CC3)SC2)c(C)n1Cc1ccco1	?	-20.9%	?	?	25.1µM*	?
O=C(CN1CCCCCCC1)Nc1ccc(Cl)cc1Cl	-8.0%	89.7%	?	51.6%	120.8%	·
Cc1cc(-c2cccs2)n[nH]1	-9.2%	20.3%	2.7%	0.8%	9.6%[12.7 µM]	6.6%
CC(=O)N1CCN(C(=S)c2cccc([N+](=O)[O-])c2)CC1	-25.6%	-3.1%	-28.4%	-4.2%	?	0.5%
O=C(O)CNC(=S)N(Cc1ccco1)Cc1ccccc1Cl	-14.1%	6.9%	-11.0%	-20.5%	?	5.5%
CC(C)C(=O)Nc1ccc(NC(=O)c2ccco2)cn1	-1.3%	52.9%	-23.4%	-7.2%	35.5µM*	?
O=C(NC(=S)Nc1ccc(CN2CCOCC2)cc1)c1ccc([N+](=O)[O-])cc1Cl	-28.7%	-6.9%	-9.4%	-30.8%	50.1µM*	?
COc1ccc([C@H]2C[C@@H](O)[C@@H](O)[C@@H]2NCc2nc3ccccc3n2C)cc1	·	·	55.3%[176 µM]	·	·	·
CN(C)c1ccc(Sc2nnc(NC(=O)Nc3ccc(Cl)cc3Cl)s2)cc1	3.0%	25.7%	-27.8%	-15.6%	28.2µM*	-8.8%
COc1cc(OC)cc(C(=O)OCC(=O)Nc2nnc(-c3ccccc3)o2)c1	0.3%	73.1%	2.6%	50.1µM*	·	·
CC(=O)OCCCNc1cc(Sc2ccc(C)cc2)c2nonc2c1[N+](=O)[O-]	?	?	-25.7%	?	-48.5%[59 µM]	6.8%
COc1ccccc1/C=C/C=N/N1CCN(Cc2ccccc2)CC1	-8.8%	13.7%	-9.6%	-17.4%	11.2µM*	31.6µM*
Cc1cc(C)cc(NC(=O)C2C3C=CC4(O3)C2C(=O)N(CCCN2CCCCC2)C4C(=O)NC2CCCCC2)c1 (stereo not given)	-10.4%	16.6%	14.9%	-17.1%	?	0.3%
O=c1[nH]c(S)c(/C=C2\C=Nc3ccccc32)s1	-25.3%	?	-3.3%	?	14.1µM*	11.2µM*
CCN(CC)c1ccc(Nc2cc3n(c(=O)n2)CCc2cc(OC)c(OC)cc2-3)cc1	-11.0%	?	?	44.7µM*	20µM*	22.4µM*
CN1CCCC1c1nc(C2CN(C(=O)C3CC3)C2)no1 (stereo not given)	·	·	37.1%	·	·	·
Cc1cccc(C(=O)Nc2cc3c(cc2N2CCCCC2)n(C)c(=O)n3C)c1	·	15.0%	-30.0%	-21.6%	-41.9%[59 µM]	50.1µM*
Cc1ccc2nc(N3CCOCC3)nc(-c3ccccc3)c2c1	·	·	0.1%	·	·	·
CCCNC(=S)N1CCN(CC)CC1	-12.9%	-52.5%	?	1.78µM*	10µM*	50.1µM*
COc1ccc2[nH]cc(CCNc3nc(-c4ccccc4OC)nc4ccccc34)c2c1	·	·	-13.1%	·	-2.8%[0.501 µM]	·
CSc1ccc(Cl)c(C(=O)N(C)CC(=O)Nc2ccc(N3CCOCC3)cc2)c1	-0.1%	24.6%	-11.3%	-28.1%	35.5µM*	-2.8%

Assay outcomes deposited in PubChem BioAssay by National Center for Advancing Translational Sciences (NCATS).
